Where “and” joins values, the source holds several entries; their conditions need not be identical. Equal entries are not always repeated. Results filed as inconclusive are left out. Some compounds were tested as several samples or in several runs, with calls that do not always agree. Calls of active or inactive are those of the source. Rule for the calls: active = hit-call score of the fitted dose curve at least 0.9, where 1 is the maximum; inconclusive = response in the unintended direction; inactive = score below 0.9.
Columns and labels:
[1] = tested on: zebrafish Estrogen Receptor (ER2a), gene 317734; test: ATG_zfER2a_XSP2: Attagene TRANS-FACTORIAL Multi-Species (XSP2) HepG2 Assay for zebrafish Estrogen Receptor (ER2a) (AID 2283818);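 note: hits raise reporter mRNA so AC50 reflects activation of zebrafish ER2a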
Procedure, shortened: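 HepG2 cells transiently transfected with GAL4-UAS reporter units and chimeric zebrafish ER2a-Gal4, exposed 24 h; medium contains 3 nM 6-alpha-fluorotestosterone and 1.5 nM norgestrel. Reporter mRNA quantified by RT-PCR, HpaI digestion, capillary electrophoresis; gain versus DMSO.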

[2] = tested on: chicken Androgen Receptor (AR), gene 422165; test: ATG_chAR_XSP2: Attagene TRANS-FACTORIAL Multi-Species (XSP2) HepG2 Assay for chicken Androgen Receptor (AR) (AID 2283819);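 note: hits raise reporter mRNA above DMSO so potency is for activation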
Procedure, shortened: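 HepG2 cells transiently transfected with chicken AR–GAL4 chimeric reporter constructs, stimulated with 3 nM 6-alpha-fluorotestosterone plus 1.5 nM norgestrel, dosed 24 h. Reporter mRNA quantified by RT-PCR and capillary electrophoresis; gain of signal fitted versus DMSO.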

[3] = tested on: frog Estrogen Receptor (ER), gene 398734; test: ATG_frER1_XSP2: Attagene TRANS-FACTORIAL Multi-Species (XSP2) HepG2 Assay for frog Estrogen Receptor (ER) (AID 2283821);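 note: hits raise reporter mRNA above DMSO baseline so potency means agonist or activator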
Procedure, shortened: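 HepG2 cells transiently transfected with GAL4-UAS reporter units expressing a chimeric frog ER-Gal4 protein; 24 h exposure. Reporter mRNA quantified by RT-PCR, fluorescent labelling and capillary electrophoresis; gain of signal fitted against DMSO baseline.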

[4] = tested on: zebrafish Estrogen Receptor (ER2b), gene 317733; test: ATG_zfER2b_XSP2: Attagene TRANS-FACTORIAL Multi-Species (XSP2) HepG2 Assay for zebrafish Estrogen Receptor (ER2b) (AID 2283823);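 note: fitted upward as reporter gain over DMSO so potency reflects activation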
Procedure, shortened: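 Reporter transcripts quantified by RT-PCR, fluorescent labelling and capillary electrophoresis after 24 h dosing of transfected HepG2 expressing zebrafish ER2b-GAL4 fusion. Medium contained 3 nM 6-alpha-fluorotestosterone plus 1.5 nM norgestrel; DMSO baseline.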

[5] = target: Estrogen receptor (Homo sapiens) (UniProt P03372); test: ATG_hERa_XSP2: Attagene TRANS-FACTORIAL Multi-Species (XSP2) HepG2 Assay for human Estrogen Receptor (ERa) (AID 2283827)
Protocol: ATG_XSP2_multi-species_TRANS is a cell-based, multiplexed assay created by modifying the existing Attagene TRANS-FACTORIAL system to include a panel of nuclear receptors from some or all the following species: human (Homo sapiens), mouse (Mus musculus), frog (Xenopus laevis), zebrafish (Danio rerio), chicken (Gallus gallus), and turtle (Chrysemys picta). The ECOTOX-FACTORIAL format uses HepG2, a human liver cell line, with measurements taken at 24 hours after chemical dosing in a 24-well plate. Xsp2 included 3 nM 6-alpha-fluorotestosterone and 1.5 nM norgestrel to stimulate the androgen receptor.ATG_hERa_XSP2 is one of 29 assay components measured or calculated from the ATG_XSP2_multi-species_TRANS assay. It is designed to make measurements of mRNA induction, a form of inducible reporter, as detected with fluorescence intensity signals by Reverse transcription polymerase chain reaction (RT-PCR) and Capillary electrophoresis technology.The assay endpoint ATG_hERa_XSP2 was analyzed in the positive analysis fitting direction relative to DMSO as the negative control and baseline of activity. Using a type of inducible reporter, measures of mRNA for gain-of-signal activity can be used to understand the reporter gene at the transcription factor-level as they relate to the gene ER. Furthermore, this assay endpoint can be referred to as a primary readout, because this assay has produced multiple assay endpoints where this one serves a reporter gene function. To generalize the intended target to other relatable targets, this assay endpoint is annotated to the nuclear receptor intended target family, where the subfamily is steroidal.
Human liver HepG2 cells are transiently transfected with multiple reporter transcription units (MRTUs) in 6-well plates using FuGene 6 reagent (Roche; 3 ml FuGene/1 mg DNA). The MRTU constructs are regulated by a cis-regulating element (promoter). […] A major difference between the CIS and TRANS system is that in CIS activities of endogenous TFs are measured, whereas the TRANS assay evaluates changes in activities of exogenous, chimeric NR-Gal4 proteins. […] At the end of 24 hour incubation, total RNA was isolated using TriZol reagent (Invitrogen). The isolated RNA is then reverse-transcribed using oligo(dT) primer and Mo-MLV reverse transcriptase (Invitrogen) with DNAse I (Ambion) treatment for 30 min. The one-tenth of the produced cDNA was amplified by PCR using Taq DNA polymerase (Invitrogen) and two reporter sequence-specific primers. The PCR products were fluorescently labeled by primer extension with 6-arboxyfluorescein (6-FAM) 5'-labeled reporter sequence-specific primer (2 min at 95 C, 20 s at 68 C and 10 min at 72 C) and these products were digested with 5U of HpaI (New England Biolabs) for 2h at 37 C. The fragments were purified using Qiaquick PCR columns (Qiagen), analyzed on an ABI 3130xL genetic analyzer (Applied Biosystems) with peak positions identified by using a set of X-rhodamine (ROX)-labeled MapMarker1000 molecular weight standards (BioVentures). The raw capillary electrophoresis data was processed using Attagraph software (Attagene).

[6] = tested on: frog Estrogen Receptor (ER2), gene 100174814; test: ATG_frER2_XSP2: Attagene TRANS-FACTORIAL Multi-Species (XSP2) HepG2 Assay for frog Estrogen Receptor (ER2) (AID 2283828)
Procedure, shortened: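 HepG2 cells transiently transfected with multiplexed GAL4-UAS reporter units expressing chimeric frog ER2–Gal4 protein; reporter mRNA measured 24 h after chemical dosing by RT-PCR, fluorescent labeling and capillary electrophoresis. Gain-of-signal fitted relative to DMSO baseline.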

[7] = target: Peroxisome proliferator-activated receptor gamma (Homo sapiens) (UniProt P37231); test: ATG_hPPARg_XSP2: Attagene TRANS-FACTORIAL Multi-Species (XSP2) HepG2 Assay for human Peroxisome Proliferator-activated Receptor gamma (PPARg) (AID 2283829);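 note: actives raise reporter mRNA above DMSO so AC50 reflects PPARg activation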
Procedure, shortened: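 HepG2 cells transiently transfected with GAL4-UAS reporter units driven by chimeric NR-Gal4 proteins; androgen receptor stimulated with 3 nM 6-alpha-fluorotestosterone and 1.5 nM norgestrel. After 24 h, reporter mRNA quantified by RT-PCR and capillary electrophoresis versus DMSO.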

[8] = ATG_M_19_XSP2: Attagene TRANS-FACTORIAL Multi-Species (XSP2) HepG2 Assay for M32 Transcription Factor (Internal Marker) (AID 2283822)
Protocol: (§1) ATG_XSP2_multi-species_TRANS is a cell-based, multiplexed assay created by modifying the existing Attagene TRANS-FACTORIAL system to include a panel of nuclear receptors from some or all the following species: human (Homo sapiens), mouse (Mus musculus), frog (Xenopus laevis), zebrafish (Danio rerio), chicken (Gallus gallus), and turtle (Chrysemys picta). The ECOTOX-FACTORIAL format uses HepG2, a human liver cell line, with measurements taken at 24 hours after chemical dosing in a 24-well plate. Xsp2 included 3 nM 6-alpha-fluorotestosterone and 1.5 nM norgestrel to stimulate the androgen receptor.ATG_M_19_XSP2 is one of 29 assay components measured or calculated from the ATG_XSP2_multi-species_TRANS assay. It is designed to make measurements of mRNA induction, a form of inducible reporter, as detected with fluorescence intensity signals by Reverse transcription polymerase chain reaction (RT-PCR) and Capillary electrophoresis technology.This assay endpoint, ATG_M_19_XSP2, was analyzed in the positive analysis fitting direction relative to DMSO as the negative control and baseline of activity. […] Furthermore, this assay endpoint can be referred to as a secondary readout, because this assay has produced multiple assay endpoints where this one serves a background control function. […]
Human liver HepG2 cells are transiently transfected with multiple reporter transcription units (MRTUs) in 6-well plates using FuGene 6 reagent (Roche; 3 ml FuGene/1 mg DNA). […] A major difference between the CIS and TRANS system is that in CIS activities of endogenous TFs are measured, whereas the TRANS assay evaluates changes in activities of exogenous, chimeric NR-Gal4 proteins. […] The fragments were purified using Qiaquick PCR columns (Qiagen), analyzed on an ABI 3130xL genetic analyzer (Applied Biosystems) with peak positions identified by using a set of X-rhodamine (ROX)-labeled MapMarker1000 molecular weight standards (BioVentures). […]

[9] = tested on: zebrafish Androgen Receptor (AR), gene 100005148; test: ATG_zfAR_XSP2: Attagene TRANS-FACTORIAL Multi-Species (XSP2) HepG2 Assay for zebrafish Androgen Receptor (AR) (AID 2283825);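 note: hits raise reporter mRNA above DMSO so AC50 reflects agonist-type gain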
Procedure, shortened: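 Zebrafish AR–GAL4 chimera transiently expressed with GAL4-UAS reporter in HepG2 cells, co-stimulated with 3 nM 6-alpha-fluorotestosterone and 1.5 nM norgestrel; 24 h dosing, reporter mRNA read by RT-PCR/capillary electrophoresis versus DMSO.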

[10] = tested on: frog Androgen Receptor (AR), gene 399456; test: ATG_frAR_XSP2: Attagene TRANS-FACTORIAL Multi-Species (XSP2) HepG2 Assay for frog Androgen Receptor (AR) (AID 2283824);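 note: reporter mRNA from GAL4-UAS units driven by Xenopus AR-Gal4 chimera; actives raise reporter signal above DMSO so AC50 reflects agonist-like induction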
Protocol: as §1, with “receptor.ATG_frAR_XSP2” for “receptor.ATG_M_19_XSP2”, “technology.The” for “technology.This”, “endpoint ATG_frAR_XSP2” for “endpoint, ATG_M_19_XSP2,”, “primary” for “secondary”, “reporter gene” for “background control”

Estrogen receptor (Homo sapiens), sequence (P03372 whole entry, looked up): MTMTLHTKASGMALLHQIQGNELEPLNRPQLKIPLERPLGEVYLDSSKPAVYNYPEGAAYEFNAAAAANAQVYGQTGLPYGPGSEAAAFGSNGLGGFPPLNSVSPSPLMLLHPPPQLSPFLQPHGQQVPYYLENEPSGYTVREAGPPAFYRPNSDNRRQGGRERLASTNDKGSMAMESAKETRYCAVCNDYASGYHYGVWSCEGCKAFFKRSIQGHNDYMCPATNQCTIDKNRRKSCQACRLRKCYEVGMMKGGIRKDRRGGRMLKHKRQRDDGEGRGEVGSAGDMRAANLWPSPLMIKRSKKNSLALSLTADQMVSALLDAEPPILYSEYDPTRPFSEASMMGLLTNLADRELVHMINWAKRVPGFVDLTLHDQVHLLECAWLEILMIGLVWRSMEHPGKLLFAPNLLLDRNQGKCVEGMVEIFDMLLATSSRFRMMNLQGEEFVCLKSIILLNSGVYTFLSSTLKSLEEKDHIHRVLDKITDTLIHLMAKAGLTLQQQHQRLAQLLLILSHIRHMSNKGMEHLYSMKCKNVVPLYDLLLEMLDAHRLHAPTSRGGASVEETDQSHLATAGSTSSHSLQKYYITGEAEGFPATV
Peroxisome proliferator-activated receptor gamma (Homo sapiens), sequence (P37231 whole entry, looked up, the tested form may be a part): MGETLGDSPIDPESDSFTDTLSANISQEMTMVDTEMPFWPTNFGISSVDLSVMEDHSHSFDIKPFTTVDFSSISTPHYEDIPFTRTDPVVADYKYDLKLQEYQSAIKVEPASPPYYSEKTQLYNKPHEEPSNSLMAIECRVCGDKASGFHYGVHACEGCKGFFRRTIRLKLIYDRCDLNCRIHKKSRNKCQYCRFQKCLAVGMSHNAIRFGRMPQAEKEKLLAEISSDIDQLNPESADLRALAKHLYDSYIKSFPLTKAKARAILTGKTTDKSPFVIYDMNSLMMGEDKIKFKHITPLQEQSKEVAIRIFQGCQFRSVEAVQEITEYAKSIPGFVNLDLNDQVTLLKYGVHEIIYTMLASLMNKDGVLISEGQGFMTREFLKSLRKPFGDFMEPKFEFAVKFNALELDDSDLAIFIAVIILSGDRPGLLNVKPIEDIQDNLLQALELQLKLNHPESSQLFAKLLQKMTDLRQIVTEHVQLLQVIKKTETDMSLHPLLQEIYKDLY

N#Cc1ccc(C2CCCc3cncn32)cc1 (stereo not drawn)
outcome [1]: inactive
outcome [2]: inactive
AC50 [3]: 50 µM (active)
AC50 [4]: 93.7 µM (active)
outcome [4]: inactive
outcome [5]: inactive
outcome [6]: inactive
outcome [7]: inactive

Oc1ccc(-c2ccccc2)c(Cl)c1
AC50 [1]: 4.34 µM (active) and 9.01 µM (active)
outcome [3]: inactive
outcome [8]: inactive
AC50 [4]: 9.03 µM (active) and 7 µM (active)
AC50 [5]: 5.18 µM (active) and 4.36 µM (active)
AC50 [6]: 5.62 µM (active) and 3.17 µM (active)
AC50 [7]: 33.4 µM (active) and 28.7 µM (active)

CCCCCCCCCCCCc1ccc(O)cc1
outcome [1]: inactive
AC50 [3]: 274 nM (active) and 44 nM (active)
AC50 [4]: 377 nM (active) and 126 nM (active)
outcome [9]: inactive
AC50 [5]: 546 nM (active) and 167 nM (active)
AC50 [6]: 610 nM (active) and 239 nM (active)
outcome [7]: inactive

CC(C)(C)NC(=O)[C@H]1CC[C@H]2[C@@H]3CC[C@H]4NC(=O)C=C[C@]4(C)[C@H]3CC[C@]12C
AC50 [1]: 142 µM (active)
outcome [3]: inactive
AC50 [4]: 67.5 µM (active)
AC50 [5]: 33.5 µM (active)
AC50 [6]: 100 µM (active)

COc1ccc(-c2coc3cc(O)cc(O)c3c2=O)cc1
AC50 [1]: 260 nM (active) and 38 nM (active)
AC50 [2]: 10 µM (active) and 6.25 µM (active)
AC50 [3]: 1.07 µM (active) and 98.3 nM (active)
AC50 [4]: 2.28 µM (active) and 310 nM (active)
outcome [10]: inactive
AC50 [5]: 931 nM (active) and 276 nM (active)
AC50 [6]: 501 nM (active) and 6.78 nM (active)
outcome [7]: inactive

CC(CCC(=O)O)(c1ccc(O)cc1)c1ccc(O)cc1
AC50 [1]: 46.6 µM (active) and 34.7 µM (active)
outcome [2]: inactive
outcome [3]: inactive
AC50 [4]: 42.6 µM (active) and 13.2 µM (active)
outcome [10]: inactive
outcome [9]: inactive
AC50 [5]: 17.4 µM (active) and 2.94 µM (active)
AC50 [6]: 27.5 µM (active)
outcome [6]: inactive
outcome [7]: inactive

C=C1C[C@H]2[C@@H]3C=C(C)C4=CC(=O)CC[C@]4(C)[C@H]3CC[C@]2(C)[C@@]1(OC(C)=O)C(C)=O
outcome [1]: inactive
outcome [3]: inactive
outcome [8]: inactive
outcome [4]: inactive
outcome [7]: inactive

Oc1ccccc1Cc1ccccc1O
AC50 [1]: 27.3 µM (active) and 8.24 µM (active)
AC50 [3]: 26.5 µM (active) and 7.86 µM (active)
outcome [8]: inactive
AC50 [4]: 29.1 µM (active) and 18.2 µM (active)
AC50 [5]: 26.9 µM (active) and 8.47 µM (active)
AC50 [6]: 27 µM (active) and 10.5 µM (active)
AC50 [7]: 43.4 µM (active) and 30.3 µM (active)

O=C(O)/C=C/c1ccccc1
outcome [1]: inactive
AC50 [3]: 31.6 µM (active)
outcome [4]: inactive
outcome [5]: inactive
outcome [7]: inactive

COc1ccc(C(=O)c2ccccc2)c(O)c1
AC50 [1]: 9.9 µM (active)
AC50 [3]: 5.07 µM (active) and 26 µM (active)
AC50 [4]: 43.3 µM (active) and 14.3 µM (active)
AC50 [5]: 6.54 µM (active) and 26.4 µM (active)
AC50 [6]: 7.66 µM (active) and 2.39 µM (active)
AC50 [7]: 74.1 µM (active) and 41.1 µM (active)

Source: PubChem BioAssay (EPA / NIEHS)
